TDP1 cell noCPT – qHTS for Inhibitors of human tyrosyl-DNA phosphodiesterase 1 (TDP1): qHTS in cells in absence of CPT; 420,000 tested, 15% active; AID 686978, 2013; DT40 Tdp1-/- hTDP1 cells, no CPT, ATP luminescence, 48 h; Potency, µM (highest dose often 46.2 µM), for inactives: at the highest dose activity change, negative = growth inhibition, most hits filed as inhibitors; further: potency means the concentration at half of the fitted maximal effect; nearly all actives have a fitted effect of over 55% in size
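Growth of hTDP1-complemented DT40 Tdp1-knockout cells is measured by ATP luminescence after at least 48 hr compound exposure at 37 °C, with DMSO substituting for the 20 nM CPT used in the parallel screen.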
TDP1 cell CPT – qHTS for Inhibitors of human tyrosyl-DNA phosphodiesterase 1 (TDP1): qHTS in cells in presence of CPT. chicken DT40 Tdp1-/-;hTDP1 cells + 20 nM CPT, ATP luminescence, 48 h. 420,000 tested, 12% active. Potency, µM (highest dose often 46.2 µM), for the others: at the highest dose activity change, negative = growth inhibition, actives largely listed as inhibitors; further: potency means the concentration at half of the fitted maximal effect; nearly all actives have a fitted effect of over 55% in size
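Chicken DT40 Tdp1-/- cells complemented with human TDP1, 400 cells/well, exposed to compounds plus 20 nM camptothecin for at least 48 h at 37 C; viability read as ATP content by CellTiter-Glo luminescence.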
ELG1 DNA repair – qHTS screen for small molecules that inhibit ELG1-dependent DNA repair in human embryonic kidney (HEK293T) cells expressing luciferase-tagged ELG1; HEK293T ELG1-luciferase reporter, luminescence, 16 h; DNA damage induced by 5-fluorouridine; Potency, µM (top dose mostly 46.1 µM), for inactives: at the highest dose activity change, negative = inhibition, hits mostly inhibitors; 330,000 tested, 2.3% active; further: potency means the concentration at half of the fitted maximal effect; nearly all actives have a fitted effect of over 55% in size
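Luminescence from the luciferase reporter, measured 30 min after ONE-Glo reagent at room temperature, was the read-out. Beforehand, 2,000 cells per well were exposed for 16 hr at 37 °C to 5-fluorouridine together with compound or vehicle.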
IL1B secr inh – qHTS for Inhibitors of Inflammasome Signaling: IL-1-beta AlphaLISA Primary Screen; THP-1 LPS/ATP IL-1B secretion, AlphaLISA, 16 h; hits give low values; activity change, % at 57.5 µM; 360,000 tested, 4.7% active; AID 743279, 2014; in the data active means activity change below about -50%; inconclusive means mostly about -30% to -49%
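THP-1 cells pretreated 1 hr with compounds (up to 57.5 uM final), then stimulated with LPS (250 ng/mL final) plus ATP (1.25 mM final); secreted IL-1B measured by AlphaLISA after 16 hr, decreased signal indicating inhibition.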
HT1080 IDH1KD tx – qHTS for induction of synthetic lethality in tumor cells producing 2HG: qHTS for the HT-1080-IDH1KD cell line; Potency, µM (series often up to 46.1 µM), for inactives: at the highest dose activity, negative = toxicity, hits mostly cytotoxic; HT-1080 IDH1 knockdown viability, ATP luminescence, 48 h; 360,000 tested, 2% active; AID 686971, 2013;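 further: potency means the concentration at half of the fitted maximal effect; 0% = DMSO wells and -100% = cell-free medium wells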
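Assay cells: HT-1080 with IDH1 knockdown, 750 per well, RPMI/5% FBS. Exposure: 48 h at 37 °C following 2 h pre-incubation. Read: CellTiter-Glo luminescence; fitted concentration-response, curve class assigned.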
HT1080NT lethal – qHTS for induction of synthetic lethality in tumor cells producing 2HG: qHTS for the HT-1080-NT fibrosarcoma cell line; Potency, µM (highest dose often 46.1 µM), inactives show top-dose activity, negative = less viability, actives largely listed as cytotoxic; AID 686970, 2013; 360,000 tested, 1.6% active; HT-1080-NT fibrosarcoma viability, CellTiter-Glo ATP luminescence, 48 h;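 further: NT is the 2HG producing partner of a matched IDH1 knockdown line; potency means the concentration at half of the fitted maximal effect; 0% = DMSO-treated cells and -100% = media-only wells without cells; nearly all actives have a fitted effect of over 55% in size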
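A 48-hour cytotoxicity screen used HT-1080-NT cells plated 2 hours before compound delivery. ATP-based CellTiter-Glo luminescence measured viability, normalized to DMSO and no-cell controls.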
Starred values were filed as active, the others as inactive; i = inactive; ? = inconclusive; . = no result given; [ ] = dose if it differs, or a comment. Shown are actives, neighbours in structure and some others; about 19% of the full set was active somewhere. Unless noted, the call rests on the fitted dose curve; in most records, active means well fitted curve in the direction sought with a large enough effect; inconclusive means small, poorly fitted or top-dose-only effect, or another doubt; inactive means no such curve, though single readings can be large; an effect the other way counts as inactive or inconclusive. Unless noted, on the % scale 0 is the no-effect control and ±100 the full control effect.

SMILES	TDP1 cell noCPT	TDP1 cell CPT	ELG1 DNA repair	IL1B secr inh	HT1080 IDH1KD tx	HT1080NT lethal
Cc1nn(-c2ccc(Cl)cc2Cl)c(C)c1C(=O)O	-6%	0%	11%	14	12%	15%
COC(=O)[C@@H]1CCCN1Cc1ccc2c(c1)CN(Cc1ccc(OC)c(C)c1)CCO2	-11%	-1%[9.04 µM]	.	.	.	.
Cc1ccc(C(=O)OCC(=O)NC2CCCC(C)C2C)s1 (stereo unspecified)	?	2%	.	-6	2%	8%
Cc1ccnc(N=O)c1	-15%	-13%	?	2	1%	-3%
COc1ccc(NC(=O)c2cc(C3CCCCN3C(=O)c3cccs3)on2)c(C)c1 (stereo unspecified)	21µM*	21µM*	.	-7	-1%	10%
CCOc1ccc(C(=O)OCC(=O)NC2CCCCCCC2)cc1	?	?	9%	14	-3%	0%
CC(=O)N1CCN(CC(=O)Nc2ccccc2Sc2ccccc2)CC1	23µM*	?	-23%	0	1%	-3%
COc1ccccc1CN1CCN(C(CC(C)C)c2nnnn2Cc2cccs2)CC1 (stereo unspecified)	?	18µM*	-12%	?	-2%	-8%
CC[C@@H]1OC(=O)[C@@H](C)[C@H](O[C@H]2C[C@@](C)(OC)[C@@H](O)[C@H](C)O2)C(C)[C@H](O[C@H]2O[C@@H](C)C[C@@H](N(C)C)[C@@H]2O)[C@@](C)(O)C[C@H](C)C(=O)[C@@H](C)[C@H](O)[C@@]1(C)O (stereo partly specified)	-10%	16%	.	.	.	.
CCCC(=O)N1CCN(c2ccc(NC(=O)c3sc4ccccc4c3Cl)cc2)CC1	?	-15%	6%	-17	2%	12%
O=C(COc1ccccc1)Nc1cccc(-c2cn3cccnc3n2)c1	?	21µM*	?	i	11%	8%
COc1ccc(Nc2cc(C(=O)NCCCN3CCOCC3)c3ccccc3n2)cc1OC	?	29µM*	?	-21	-3%	-2%
COc1ccc(C(=O)Nc2ccc3oc(-c4cccnc4)nc3c2)cc1OC	?	7.3µM*	?	?	11%	24%
CCN(CC(=O)Nc1ccc(OC)cc1)C(=O)c1ccc2[nH]c3c(c2c1)CC(C)CC3 (stereo unspecified)	?	?	?	?	-22%	-18%
Cc1cccc(NC(=O)CSc2nc(C3CCCC3)nc3c2c(=O)n(C)c(=O)n3C)c1C	-7%	-14%	.	.	.	.
Cc1cccc2cc(CN(CC3CCCO3)C(=O)c3cnccn3)c(=O)[nH]c12 (stereo unspecified)	-3%	-9%	11%	2	-18%	-1%
CCCCCCCCCCCCC/C=C/[C@@H](O)[C@H](CO)NC(=O)CCCCCCC	-12%[4.12 µM]	-2%[4.12 µM]	.	.	.	.
CC[N+](C)(CC)CCOC(=O)C(O)(c1ccccc1)C1CCCCC1 (stereo unspecified)	?	?	11%	-55*	19%	?
CC1(C)CC(=O)C(N=Nc2ccc(C(F)(F)F)cc2[N+](=O)[O-])=C(O)C1	23µM*	29µM*	27%	.	12%	11%
CCOc1ccc(CCNC(=O)c2ccc(-c3nc(CSc4ccc(C)cc4)c(C)o3)cc2)cc1	-5%	-2%	.	.	.	.
COc1ccc(NC(=O)C(c2ccc(C(F)(F)F)cc2)n2c(=O)c(-c3ccco3)nc3ccccc32)cc1 (stereo unspecified)	?	?	.	-19	-2%	1%
Cc1ccccc1CNC(=O)CCC(=O)N1CC2CCCN2c2ccccc21 (stereo unspecified)	23µM*	18µM*	.	.	.	.
CN(Cc1ccccc1F)c1ncnc2sccc12	21µM*	?	-14%	27	-27%	-22%
CC(=O)Nc1ccc(C(=O)N2CCCC(c3cc(C(=O)NCc4ccc(F)cc4)no3)C2)cc1 (stereo unspecified)	?	?	.	-19	-8%	-7%
Cc1c(C(=O)NCC2Cc3cccc(-c4cncnc4)c3O2)c(-c2ccccc2)nn1-c1ccccc1 (stereo unspecified)	-16%	-8%[9.04 µM]	.	.	.	.
SMILES	TDP1 cell noCPT	TDP1 cell CPT	ELG1 DNA repair	IL1B secr inh	HT1080 IDH1KD tx	HT1080NT lethal
COc1ccc(C2=Cc3ccccc3C(CC(=O)C3CC3)N2c2ccc(C#CCCO)cc2)cc1 (stereo unspecified)	?	?	.	-7	?	-30%
Cc1cc(C)n2c(NC3CCCC3)c(-c3cccnc3)nc2n1	-15%	-8%	.	7	8%	7%
COc1ccc(C2/C=C\CN3CCC[C@H]3C(=O)N2Cc2ccc(F)cc2)cc1 (stereo partly specified)	23µM*	?	6%	-20	6%	6%
O=Nc1nc2ncccn2c1-c1ccccc1	0.52µM*	0.092µM*	.	-84*	12µM*	-1%
NCCNc1cc(N2CCCC2)ccc1[N+](=O)[O-]	?	23µM*	-17%	29	-4%	0%
CNC(=O)c1c(NC(=O)c2cc(=O)c3cc(C)c(C)cc3o2)sc2c1CCCC2	-5%	-4%	.	.	.	.
Cc1sc2nc(CN3CCOCC3)nc(NS(=O)(=O)c3cc(Cl)ccc3Cl)c2c1C	7%	-2%	2%	46	-1%	-4%
O=C(CCC(=O)Nc1ccc(Br)cc1)N/N=C/c1ccccc1O	6.5µM*	?	?	144	13µM*	10µM*
CCn1c(=O)c(C(=O)Nc2ccc(C(C)=O)cc2)nc2ccccc21	-14%	-15%	.	.	.	.
COc1ccc2nc(N3CCCC(C(=O)NCCCN4CCN(C)CC4)C3)sc2c1 (stereo unspecified)	0%	-2%	?	-28	-2%	-8%
Cc1cc(NS(=O)(=O)c2ccc(Nc3nc(-c4ccc(C)c(C)c4)cs3)cc2)no1	?	?	?	-56*	-16%	-10%
OC(COCc1cccs1)CN1CCN(c2cccc(C(F)(F)F)c2)CC1 (stereo unspecified)	21µM*	18µM*	-5%	i	6%	4%
CCCCn1c(NCc2ccc(N(C)C)cc2)nc2ccccc21	26µM*	26µM*	-25%	?	-19%	-3%
CC(C)NC(=O)c1ccc(-c2ccc(F)c(F)c2)c2ccoc12	23µM*	26µM*	.	-24	-2%	11%
Cc1ccc(-c2nnn(CC(=O)N(c3ccc(F)cc3)C(C(=O)NC3CCCC3)c3ccncc3)n2)o1 (stereo unspecified)	-16%	2%	?	-12	-6%	-2%
COc1ccc(-c2cn3nc(N4CCC(C(=O)Nc5cccc(OC)c5)CC4)sc3n2)cc1	-25%	?	.	.	.	.

Source: PubChem (National Center for Advancing Translational Sciences (NCATS))
